# Out of some 370,000 compounds screened, about 2,600 (0.7%) were called active.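 Rule for the calls: active = inhibition above a per-plate cutoff, mean inhibition of test wells between control levels plus 3 SD (cut at about 38% in these data); inactive = the rest.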 This excerpt belongs to a sample that is enriched for actives.
# Molecular target: COUP transcription factor 2 (Homo sapiens) (UniProt P24468)
# Experiment: COUP-TFII reporter suppression in human cells – cell-based, luciferase reporter, HEK293T, luminescence, primary screen (AID 686940);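 note: cells cotransfected with COUP-TFII expression vector driving the NGFI-A reporter; 0% = median of COUP-TF2 test wells and 100% = reporter-only cells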
# Conditions: HEK293T NGFI-A luciferase reporter, at 8.6 µM, hits give high values
# Chain of COUP transcription factor 2 (Homo sapiens) (P24468 whole entry, looked up): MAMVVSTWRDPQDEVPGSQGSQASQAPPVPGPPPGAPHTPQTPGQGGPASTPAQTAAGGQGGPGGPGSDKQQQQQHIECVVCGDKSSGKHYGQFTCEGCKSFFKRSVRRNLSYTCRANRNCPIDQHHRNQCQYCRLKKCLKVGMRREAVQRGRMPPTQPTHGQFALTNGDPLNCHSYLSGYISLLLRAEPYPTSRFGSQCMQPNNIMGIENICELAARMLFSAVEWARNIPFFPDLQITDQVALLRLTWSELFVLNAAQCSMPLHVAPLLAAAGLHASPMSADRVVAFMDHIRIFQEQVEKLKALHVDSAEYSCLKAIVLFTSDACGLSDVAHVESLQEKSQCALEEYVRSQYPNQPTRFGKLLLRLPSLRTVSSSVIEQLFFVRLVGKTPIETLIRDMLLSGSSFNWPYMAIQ
row,SMILES,inhibition
1,CCN(CC)S(=O)(=O)c1ccc(N(C)Cc2cccc(OC)c2OC)nc1,1.36% (inactive)
2,CCOC(=O)c1cccc(NC(=O)CN(C)S(=O)(=O)c2ccc(-c3cocn3)s2)c1,-17.4% (inactive)
3,CN1OC[C@@H]2CN(S(=O)(=O)c3cccc(C(F)(F)F)c3)[C@H](c3ccc(-c4cc5ccccc5o4)cc3)C[C@@H]21,44.1% (active)
4,COc1ccc(-c2csc3ncnc(N4CCN(S(=O)(=O)c5cccc(F)c5)CC4)c23)cc1,-7.61% (inactive)
5,COC(=O)C1CN(Cc2cn(Cc3ccc(F)cc3)nn2)CCS(=O)(=O)N1Cc1ccc(Cl)cc1 (stereo not given),7.03% (inactive)
6,CCCCNC(=O)C[C@H]1C(=O)N(Cc2ccc(OC)cc2)C2=CCCC[C@@]21C(=O)OCC,7.45% (inactive)
7,c1csc(-c2nnc(SCc3nc4ccccc4[nH]3)o2)c1,-10.7% (inactive)
8,COc1ccccc1-c1ccc([C@@H]2C[C@H]3[C@H](CON3C)CN2S(=O)(=O)c2cc(Cl)cc(Cl)c2)cc1,5.76% (inactive)
9,CN(C(=O)c1cccc(NC(=O)Cc2ccc([N+](=O)[O-])cc2)c1)C1CCC1,33.2% (inactive)
10,CC[C@@H](CCC(=O)N(c1ccccc1)c1ccccc1)C1CC1,15.5% (inactive)
11,CCN(CC)P(=O)(C(NC(=O)OC)C(F)(F)C(F)(F)C(F)(F)C(F)F)N(CC)CC (stereo not given),98.4% (active)
12,O=C(NCc1cccs1)C1CCCN(S(=O)(=O)c2ccc([N+](=O)[O-])cc2)C1 (stereo not given),-10.3% (inactive)
13,Cc1cc(C(=O)NNC(=O)CCC2CCCCC2)c(C)o1,3.17% (inactive)
14,Cc1cccc(C(=O)Nc2c(-c3ccc(F)cc3)nc3ncccn23)c1,-5.63% (inactive)
15,COc1ccc(-n2c(SCC(=O)Nc3ccc4cn[nH]c4c3)nnc2-c2cccnc2)cc1,9.8% (inactive)
16,COc1ccc(S(=O)(=O)Nc2ccc3oc(C)c(C(C)=O)c3c2)cc1,42.4% (active)
17,COc1ccc(/C=C2/SC(=O)N(CCCCCC(=O)Nc3ccccc3C(=O)O)C2=S)cc1,48% (active)
18,Cc1nn(C(C)C(=O)N2CCOCC2)c(=O)c2nn(-c3ccccc3)c(C)c12 (stereo not given),6.72% (inactive)
19,O=C(CSc1nc2ccccc2s1)NN=Cc1ccc(O)cc1O,-18.2% (inactive)
20,c1ccc(-c2cnc(CN3CCN(c4ccccc4)CC3)o2)cc1,-25.5% (inactive)
21,CC(=O)OC12CCCN(C1)/C(=C/c1ccncc1)C2 (stereo not given),3.99% (inactive)
22,Cc1ccc(NC(=O)Cc2cccc(F)c2)c(S(=O)(=O)N2CCOCC2)c1,-8.19% (inactive)

row,SMILES,inhibition
1,CCOC(=O)[C@]12CCCC=C1N(Cc1ccc(OC)cc1)C(=O)[C@@H]2CC(=O)N1CCOCC1,11.8% (inactive)
2,Fc1ccc(-c2csc(-c3ccc(C4SCCS4)cc3)n2)cc1F,3.02% (inactive)
3,CN(C)[C@H]1CCN(c2cccc3c2S(=O)(=O)N2CC[C@H](C2)O3)C1,-16.6% (inactive)
4,COc1cc(C(O)c2nc3ccccc3n2C)cc(OC)c1OC (stereo not given),10.1% (inactive)
5,COc1ccc(OC)c(NC(=O)c2cc(-c3cc(F)ccc3OCC3CCCO3)n[nH]2)c1 (stereo not given),87% (active)
6,Cc1ccccc1CN1CCCCC(NC(=O)Nc2ccccc2F)C1=O (stereo not given),17.2% (inactive)
7,CC(=O)c1ccccc1OCc1ccc(C(=O)c2ccccc2)cc1,23.1% (inactive)
8,C[C@@H]1CN([C@@H](C)CO)C(=O)c2cccc(NC(=O)Nc3cccc4ccccc34)c2O[C@H]1CN(C)S(=O)(=O)c1ccccc1F,11.9% (inactive)
9,CCCCc1c(-c2ccc(Cl)cc2)ncn1CCc1ccccc1OC,11.8% (inactive)
10,COc1ccc(CC(=O)Nc2nc(-c3ccc(F)c(F)c3)cs2)cc1OC,64.1% (active)
11,CCn1c(SCC(C)=O)nc2sc3c(c2c1=O)CCCC3,-12% (inactive)
12,N#C[C@]1(S(=O)(=O)c2ccccc2)C[C@@H]2ON=C(c3cccc(Br)c3)[C@@H]2C1,52.9% (active)
13,C=CCN(Cc1ccc2c(c1)OCO2)C(C#CC1CC1)C(C)(C)C (stereo not given),9.73% (inactive)
14,COc1cccc(Cn2cc(COC(=O)Nc3ccc(F)cc3)nn2)c1,-23.7% (inactive)
15,CCCOc1ccc(F)cc1-c1cc(C(=O)Nc2ccc(F)cc2)[nH]n1,-7.05% (inactive)
16,CC(C)C(C#CC1CC1)N(Cc1ccc2c(c1)OCO2)C(N)=NC(=O)/C=C/c1cccc(C(F)(F)F)c1 (stereo not given),-0.2% (inactive)
17,CCCCCc1c(-c2cccc(Br)c2)ncn1CCc1ccccc1OC,6.5% (inactive)
18,C[C@H](C(=O)N(C)c1ccccc1)[C@@H](O)c1ccc(Cl)cc1,-16.9% (inactive)
19,Cc1cc(C)n2ncc(C(=O)Nc3ccc4c(c3)OCCO4)c2n1,-31.2% (inactive)
20,O=S1(=O)c2ccc(N3CCN(Cc4ccccc4F)CC3)cc2Oc2ccccc2CN1Cc1cn(Cc2ccc(Cl)cc2)nn1,-6.71% (inactive)
21,CCCc1ccc(-c2csc(NC(=O)Cc3cccs3)n2)cc1,42.5% (active)
22,O=C(CSc1nnc(-c2cccc(Cl)c2)n1Cc1ccco1)Nc1ccc(OCc2ccccc2)cc1,-14.7% (inactive)

row,SMILES,inhibition
1,O=C(CSc1nc2c(c(=O)[nH]1)CCCC2)N1CCCCC1,-26.3% (inactive)
2,Cc1cc(NS(=O)(=O)c2ccc(NC(=O)CSc3nnc(-c4ccc(C(C)(C)C)cc4)n3Cc3ccco3)cc2)nc(C)n1,1.48% (inactive)
3,O=C(C1CCN(S(=O)(=O)c2cccs2)CC1)N1CCCCCC1,-11.4% (inactive)
4,CC(=O)c1cc(-c2ccc3ccccc3c2)c(=O)n2c1CCC2,16.2% (inactive)
5,Cc1ccc(C)c(N2CCN(C(=O)Cn3ncn4cccc4c3=O)CC2)c1,10.1% (inactive)
6,CCc1ccccc1NC(=O)CSc1nnc(-c2cccs2)o1,-16.3% (inactive)
7,O=[N+]([O-])c1ccc(N2CCN(c3ccc(F)cc3)CC2)cn1,-9.2% (inactive)
8,CC(=O)Nc1c(-c2ccc(C)cc2)nc2ccc(Cl)cn12,-17.9% (inactive)
9,CC(C)(C)c1ccc(C(=O)Nc2cc(Cl)c(Br)cc2C(=O)O)cc1,7.25% (inactive)
10,CCN(CC)S(=O)(=O)c1ccc(N(C)CCc2ccc(OC)c(OC)c2)nc1,-0.82% (inactive)
11,Cc1ccc(S(=O)(=O)NCc2nc3ccccc3c(=O)n2N)cc1,0.39% (inactive)
12,CN(C(=O)c1cccc(NC(=O)Cc2cccc([N+](=O)[O-])c2)c1)C1CCCCC1,38.2% (active)
13,O=C(Nc1cc(F)cc(F)c1)OC1CCC12CCC(c1ccccc1)CC2 (stereo not given),19% (inactive)
14,Cc1ccc(NC(=O)c2ccc(CSc3ncnc4nc[nH]c34)cc2)c(C)c1,-6.98% (inactive)
15,COc1ccc(CN2C/C(=C/c3ccccc3)N3C(=O)C[C@@H](c4ccccc4)N=C23)c(OC)c1,4.08% (inactive)
16,COc1ccc(Nc2ncnc3ccc(Br)cc23)c(OC)c1,39.9% (active)
17,Cc1nn(CC(=O)N2CCCCC2)c(=O)c2nn(-c3ccccc3)c(C)c12,-1.99% (inactive)
18,CC(O)(c1cccc(F)c1)c1nc(-c2ccc3c(c2)OCO3)cs1 (stereo not given),8.11% (inactive)
19,CCCS(=O)(=O)N1CCC(CCOc2ccccc2)(C(=O)OCC)CC1,12% (inactive)
20,COCC1CCCCN1C(=O)c1cc(COc2ccc(C)c(C)c2)on1 (stereo not given),-30% (inactive)
21,Cc1ccc(OCCCC(=O)N2CCOCC2)c(C)c1,-6.33% (inactive)
22,Cc1ccc(C(=O)N(Cc2ccccn2)CC2CCCO2)cc1 (stereo not given),-9.77% (inactive)

row,SMILES,inhibition
1,COC(=O)C1CN(Cc2ccc(F)cc2)CCS(=O)(=O)N1Cc1ccc(Cl)cc1 (stereo not given),7.77% (inactive)
2,CC(CCN1CCC(C(O)(c2ccccc2)c2ccccc2)CC1)Oc1ccc([N+](=O)[O-])cc1Cl (stereo not given),10.1% (inactive)
3,Cn1nccc1C(=O)NC1CCCc2c1cnn2-c1ccc(F)cc1F (stereo not given),60.9% (active)
4,COc1ccnc(C(=O)N2CCC(Oc3cccnc3)CC2)c1,-26.8% (inactive)
5,Cc1ccc(CN2CCCCC(NC(=O)C3CCCCC3)C2=O)cc1 (stereo not given),2.64% (inactive)
6,COc1cccc(CNc2nc(NCc3cccs3)nc3ccsc23)c1,45.6% (active)
7,C[C@@H]1C[C@@H]2O[C@H]2/C=C\C=C\C(=O)Cc2c(Cl)c(O)cc(O)c2C(=O)O1,61.7% (active)
8,O=C(CSc1nc2ccccc2nc1N1CCCCC1)N1CCN(S(=O)(=O)c2cccc([N+](=O)[O-])c2)CC1,-2.12% (inactive)
9,COc1ccccc1CNc1nc(Nc2ccccc2Cl)c2sccc2n1,60.3% (active)
10,COC(=O)[C@]12C[C@H](CC(=O)NCc3cccc4ccccc34)C(=O)N(CCc3ccc(OC)c(OC)c3)C1=C[C@H](C1CCCC1)O[C@@H]2C,13.6% (inactive)
11,Cc1nc(CNS(=O)(=O)c2ccc(Oc3ccccc3)cc2)cs1,50.2% (active)
12,Cc1ccc(-n2nc3c(=O)n(C(C)C(=O)NCc4ccc5c(c4)OCO5)nc(C)c3c2C)cc1 (stereo not given),48.1% (active)
13,Cn1c(=O)c2c(nc(NCc3ccccc3)n2CC(N)=O)n(C)c1=O,4.42% (inactive)
14,Cc1ccc(Cn2cc(CN3[C@@H](CC(C)C)COc4ccc(Cl)cc4S3(=O)=O)nn2)cc1,-4.67% (inactive)
15,COc1cc(/C=C/C(=O)n2cnc3ccccc32)cc(OC)c1OC,47.1% (active)
16,COC(=O)c1cccc(Cn2ccc3ccc(-c4ccc5ccn(C(=O)c6ccccc6C)c5c4)cc32)c1,-1.59% (inactive)
17,O=C(c1ccccc1)c1ccc(-c2ccccc2C(=O)NC2CCCCN(Cc3ccc(Cl)cc3)C2=O)cc1 (stereo not given),-10.4% (inactive)
18,COC(=O)C[C@@H]1CC[C@@H]2[C@@H](COc3ccc(NC(=O)Nc4ccc(F)c(F)c4)cc3C(=O)N2C)O1,4.71% (inactive)
19,N#Cc1ccc(C2=CC(=O)C[C@H](c3ccc(Cl)cc3)C2)cc1,17.5% (inactive)
